The source of these data is the supplement of paper PMC10720658.

± gives the standard deviation of the averaged measurements.

For the test, the system named is AEK1 (Tb927.3.2440). Description: percent reduction in TR-FRET probe signal relative to DMSO control; higher = stronger displacement of ATP-site probe (binding). The conditions noted are these: 1 µM; incubation time 1 h. (In TR-FRET formats the signal depends on donor and acceptor labels being close together.)
`CCCCOc1c(C(=O)c2c(F)cc(C)cc2F)cnc2[nH]ncc12`: the “percent reduction in TR-FRET probe signal” value (“percent reduction” for short) was 0.53 ± 8%.

Consider `NC(=O)Nc1cc(-c2cccc(F)c2)sc1C(=O)N[C@H]1CCCNC1`, for which the “percent reduction” value worked out at 48.5 ± 24%.

In the case of `O=c1cc(-c2ccccc2)oc2c(O)c(O)ccc12` [7,8-Dihydroxyflavone], the “percent reduction” value is -6.52 ± 5.7%.

Take `CN1CC[C@@H](c2c(O)cc(O)c3c(=O)cc(-c4ccccc4Cl)oc23)[C@@H]1CO.Cl`: the “percent reduction” value was 4 ± 2.6%.

With `C[C@@H]1CN(CC(=O)Nc2ccc3c(c2)Cc2cccc(-c4cc(=O)cc(N5CCOCC5)o4)c2S3)C[C@H](C)O1`, the “percent reduction” value was -2.9 ± 6.6%.

Consider `Cc1nc2c(-c3cnc(N)nc3)nc(N3CCOCC3)nc2n1C(C)C`, for which the “percent reduction” value is -5.76 ± 8.3%.

Turning to `CN(C[C@@H]1COCCO1)S(=O)(=O)Nc1ccc2ccc3ncc(-c4cnn(C)c4)cc3c(=O)c2c1`, the “percent reduction” value is 7.88 ± 10%.

Regarding `CC(=O)Nc1nc(C)c(-c2ccc(Cl)c(S(=O)(=O)NCCO)c2)s1`, the “percent reduction” value is -6.5 ± 15%.

Regarding `CO[C@H]1CC[C@H](N2C(=O)CNc3ncc(-c4ccc(C(C)(C)O)nc4)nc32)CC1`, the “percent reduction” value was -4.45 ± 1.6%.

As for `CC(C)N(CCC(=O)c1ccc2ccccc2c1)Cc1ccccc1.Cl`, the “percent reduction” value amounted to 1.95 ± 3.1%.

For the compound `Cc1cc(C)c(/C=C2\C(=O)Nc3ccccc32)[nH]1` [Semaxanib (SU5416)], the “percent reduction” value was 2.37 ± 8.9%.

On to `N#CCNC(=O)c1ccc(-c2ccnc(Nc3ccc(N4CCOCC4)cc3)n2)cc1`, for which the “percent reduction” value came out at 16.3 ± 16%.

`O=C(NOCC1CC1)c1ccc(F)c(F)c1Nc1ccc(I)cc1Cl`: the “percent reduction” value worked out at 5.58 ± 12%.

Turning to `CNC(=O)c1c(F)cccc1Nc1nc(Nc2cc3c(cc2OC)CCN3C(=O)CN(C)C)nc2[nH]ccc12`, the “percent reduction” value was -0.577 ± 11%.
